For one molecule, Potency results are on record in PubChem BioAssay AID743383 (National Center for Advancing Translational Sciences (NCATS), 2014).

Active and inactive are the calls of the source. Calls follow the shape of the full dose curve.

Sequence of Phosphatidylinositol 5-phosphate 4-kinase type-2 alpha (Homo sapiens) (P48426 whole entry, looked up, canonical isoform): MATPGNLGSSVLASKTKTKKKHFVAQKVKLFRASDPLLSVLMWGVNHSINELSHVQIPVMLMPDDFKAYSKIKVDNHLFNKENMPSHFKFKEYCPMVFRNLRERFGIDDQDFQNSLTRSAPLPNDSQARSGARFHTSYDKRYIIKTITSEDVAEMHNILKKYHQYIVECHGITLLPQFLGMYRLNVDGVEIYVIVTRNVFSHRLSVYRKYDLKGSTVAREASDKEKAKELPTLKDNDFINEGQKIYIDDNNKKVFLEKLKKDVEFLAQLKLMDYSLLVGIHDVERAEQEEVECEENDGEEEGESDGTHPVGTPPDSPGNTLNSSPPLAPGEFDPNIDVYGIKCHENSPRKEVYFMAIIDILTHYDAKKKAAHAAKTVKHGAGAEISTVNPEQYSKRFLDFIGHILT

The target in this experiment is Phosphatidylinositol 5-phosphate 4-kinase type-2 alpha (Homo sapiens) (UniProt P48426). Description: qHTS for Inhibitors of PI5P4K: PI5P4K-alpha 32P-ATP TLC Secondary Assay for Probe SAR. The note with it: recombinant PI5P4K-alpha, 32P-ATP TLC PI(4,5)P2 formation. The text has this:
In addition to finding PI5P, we discovered the type II phosphatidylinositol 5-phosphate 4-kinase (PI5P4K) family (alpha, beta, gamma isoforms) that catalyze the conversion of PI5P to PI(4,5)P2. Alternatively, PI(4,5)P2 can also be synthesized through phosphatidylinositol-4-phosphate (PI4P) by the type I phosphatidylinositol 4-phosphate 5-kinases (PI4P5K). These PI5P4K enzymes therefore represent one way by which cells can regulate endogenous PI5P levels and play important roles in insulin signaling and in stress responses. […] A qHTS PI5P4K-alpha ADP-Glo assay was developed to identify specific modulators of human PI5P4K, phosphatidylinositol-5-phosphate 4-kinase (Type II PIPK). To confirm that the active compounds and their analogs were true and selective inhibitors, a secondary Thin-layer Chromatography (TLC) assay against recombinant PI5P4K-alpha, PI4P5K-alpha or PI5P4K-beta that utilize a radioactively labeled ATP were developed. The data herein are the result of the PI5P4Kalpha TLC assay. […]
The kinase reaction was carried out in a total of 50 microL of kinase buffer (50 mM HEPES pH 7.4 and 10 mM MgCl2) containing 20 microM of the lipids that were suspended by sonication. […] The radiolabeled product, PI(4,5)P2, was quantified with a phosphorimager (Molecular Dynamics, STORM840, GE Healthcare, Waukesha, WI, USA).
Background: In qHTS, concentration-response curves come from the screen itself.
In the case of `O=C1Nc2ccc(C(=O)c3ccco3)cc2/C1=C/c1cc(Cl)c(O)c(Cl)c1`, the Potency was 18 nM (active).
